# Experimental data from PubChem BioAssay.
# Several values for one entry are separate records, joined by “and”; a condition that tells them apart may be missing. Equal entries are not always repeated. Activity calls are given as the source filed them.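 How the source made its calls, unless noted: active means compounds whose cell count with miR-34 switched on is under 0.7 times the count with it off; inactive means the rest.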
# Key:
# [1] = P. berghei load reduction in hepatocytes – cell-based, HepG2, luciferase luminescence, HepG2 viability, primary screen (AID 624349; in the data active means parasite load remaining mostly below about 12%, no sharp cut-off; inactive means mostly above about 10%;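 further: 100% = mean of DMSO negative control wells on the same plate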); conditions: P. berghei liver stage in HepG2, luciferase luminescence, concentration not given here; parasite load remaining: stronger effect = lower value; viability: measured here: HepG2 viability without parasites
# [2] = Wnt pathway potentiators raising nuclear beta-catenin – imaging, WNT3A-conditioned medium, mouse C2C12, NPC library, primary screen (AID 1117326; in the data active means nuclear beta-catenin stimulation mostly above about 4.2%, no sharp cut-off; inactive means mostly below about 10%); conditions: stronger effect = higher value
# [3] = stimulators of insulin release from INS-1E, primary screen, cell-based, 5 mM glucose, NPC library (AID 1117329;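 active means compound raises insulin release from rat beta cells at 5 mM glucose, no numeric limit stated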); conditions: rat INS-1E insulin secretion, at 10 µM, stronger effect = higher value
# [4] = growth inhibition of GSK3B-pretreated HCT116 cells – cell-based, CellTiter-Glo, 0.2 to 20 µM (AID 1117336;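 active means compounds lowering colon cancer cell viability after pretreatment blocking the GSK3B kinase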); conditions: HCT116 viability after GSK3B inhibitor, at 20 µM, stronger effect = higher value
# [5] = inhibition of endothelial tube formation, primary screen, imaging, VEGF stimulated, CD31 staining, tube area, NPC library (AID 1117340;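 active means compound that reduces growth-factor-driven endothelial tube area in a mixed cell culture, no cutoff stated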); conditions: VEGF-stimulated ADSC/ECFC co-culture, at 10 µM, stronger effect = higher value
# [6] = GLP1 release stimulators, primary, NCI-H716, NPC library (AID 1117341;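 active means compound raises GLP1 secretion from the human gut endocrine cells, with no numeric limit stated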); conditions: NCI-H716 cells, at 10 µM, stronger effect = higher value
# [7] = HCT116 colon cancer cell growth inhibition, primary screen, CellTiter-Glo luminescence, NPC library (AID 1117342;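 active means compounds that lower survival of HCT116 colon cancer cells in the luminescence readout, no numeric limit stated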); conditions: at 20 µM (top of the series)
# [8] = reduced SW480 viability measured with CellTiter-Glo, NPC library, primary (AID 1117343;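 active means compounds that lower viability of the colon cancer cells in the luminescence readout, with no numeric limit stated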); conditions: CellTiter-Glo luminescence; at 20 µM (top of the series)
# [9] = NPC library primary testing for decreased DLD-1 cell viability via CellTiter-Glo (AID 1117346;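 active means compounds that lower survival of DLD-1 colon cancer cells in the luminescence readout, no cutoff given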); conditions: DLD-1 viability, CellTiter-Glo luminescence; at 20 µM (top of the series)
# [10] = target: 6-phosphogluconate dehydrogenase, decarboxylating (Homo sapiens) (UniProt P52209); assay: inhibition of human phosphogluconate dehydrogenase – biochemical, recombinant enzyme, NADPH absorbance, primary screen (AID 1159550;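 active means at least 20% inhibition of 6-phosphogluconate dehydrogenase activity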); conditions: recombinant 6PGD, NADPH absorbance 341 nm; at 10 µM; stronger effect = higher value
# Sequence of 6-phosphogluconate dehydrogenase, decarboxylating (Homo sapiens) (P52209 whole entry, looked up): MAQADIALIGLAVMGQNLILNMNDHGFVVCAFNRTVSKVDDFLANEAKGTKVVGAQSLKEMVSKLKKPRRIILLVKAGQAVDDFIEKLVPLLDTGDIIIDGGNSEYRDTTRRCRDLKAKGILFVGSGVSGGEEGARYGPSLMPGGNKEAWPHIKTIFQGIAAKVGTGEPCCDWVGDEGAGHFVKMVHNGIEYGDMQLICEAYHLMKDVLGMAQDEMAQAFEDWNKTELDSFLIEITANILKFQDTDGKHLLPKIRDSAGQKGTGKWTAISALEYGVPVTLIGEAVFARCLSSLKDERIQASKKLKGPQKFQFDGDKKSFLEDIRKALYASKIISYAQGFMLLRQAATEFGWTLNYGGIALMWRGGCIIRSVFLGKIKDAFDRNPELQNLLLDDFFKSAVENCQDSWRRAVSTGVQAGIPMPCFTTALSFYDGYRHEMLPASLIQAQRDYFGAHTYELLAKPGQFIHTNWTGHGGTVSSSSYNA
# [11] = EMT-state selective cytotoxicity in co-culture – imaging, PC-3E GFP, TEM4-18 mCherry, primary screen (AID 1345086;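 active means compounds killing one labelled cell type while sparing the other, by normalised counts and ratio limits, not self-fluorescent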;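 on all read-outs here: cells exposed to compound for 72 h before imaging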;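 on red/green cell ratio (normalised): normalised mesenchymal count divided by normalised epithelial count so high means epithelial killing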); conditions: PC-3E GFP / TEM4-18 mCherry co-culture, imaging cell counts, at 1 µM; for red/green cell ratio (normalised): actives lie on both sides
# [12] = tested on: Aerobactin synthetase IucA (Klebsiella pneumoniae hvKP1); assay: IucA enzyme inhibition, primary screen, biochemical, Spectrum library (AID 1346200; call rule not given here;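 further: 100% = wells without compound and 0% = wells lacking enzyme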); conditions: malachite green pyrophosphate, A620, at 8 µM, stronger effect = lower value
# [13] = viability loss with induced miR-34 in A549 – imaging, A549 dox-inducible miR-34, nuclei and caspase counts, primary screen (AID 1347080); conditions: A549 miR-34 inducible, Hoechst nuclei count, 48 h
# [14] = MELAS cybrid and Rieske KO viability enhancers – cell-based, MELAS cybrids, Rieske KO mouse fibroblasts, CellTiter-Glo, primary screen (AID 1508586;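 active means mean z-score across replicates of 1.96 or higher in either the MELAS or the Rieske mutant cell line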;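 further: z relative to plate mean and SD of compound and empty wells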); conditions: low glucose
# [15] = target: NAD(+) hydrolase SARM1 (Homo sapiens) (UniProt Q6SZW1); assay: blocking NAD cleavage by SARM1 SAM-TIR – cell lysate, NAD-Glo luminescence (AID 1508614;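 active means compound whose remaining NAD level is above about 45 nM, limit read from the data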); conditions: SAM-TIR HEK293T lysate NADase, at 1 µM, stronger effect = higher value
# Sequence of NAD(+) hydrolase SARM1 (Homo sapiens) (Q6SZW1 whole entry, looked up, the tested form may be a part): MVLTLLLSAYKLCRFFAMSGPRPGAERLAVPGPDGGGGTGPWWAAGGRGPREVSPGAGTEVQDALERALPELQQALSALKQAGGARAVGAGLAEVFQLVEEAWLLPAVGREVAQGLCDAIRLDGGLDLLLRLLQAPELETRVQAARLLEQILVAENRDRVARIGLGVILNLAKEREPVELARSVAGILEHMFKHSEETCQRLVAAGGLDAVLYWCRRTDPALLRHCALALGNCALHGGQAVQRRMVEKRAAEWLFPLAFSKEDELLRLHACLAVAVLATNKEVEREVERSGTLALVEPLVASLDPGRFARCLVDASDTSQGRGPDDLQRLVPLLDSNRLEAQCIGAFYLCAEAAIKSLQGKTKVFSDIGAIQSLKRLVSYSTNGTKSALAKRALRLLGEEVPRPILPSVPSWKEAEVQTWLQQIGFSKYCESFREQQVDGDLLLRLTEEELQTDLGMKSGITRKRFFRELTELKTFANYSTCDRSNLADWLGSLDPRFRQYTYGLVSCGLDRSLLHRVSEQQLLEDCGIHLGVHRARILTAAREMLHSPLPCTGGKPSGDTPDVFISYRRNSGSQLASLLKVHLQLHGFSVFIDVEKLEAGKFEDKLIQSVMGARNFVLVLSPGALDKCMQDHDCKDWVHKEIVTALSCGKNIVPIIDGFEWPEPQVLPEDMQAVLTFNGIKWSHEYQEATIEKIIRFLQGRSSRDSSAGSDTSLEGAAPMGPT
# [16] = target: Mitogen-activated protein kinase 7 (Homo sapiens) (UniProt Q13164); assay: Gal4-ERK5 driven luciferase induction – cell-based, HTS, primary screen (AID 1508626;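 active means luciferase signal above three times the same-plate solvent-only control wells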;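 further: luciferase driven by Gal4-ERK5 fusion binding five Gal4 sites before minimal TATA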); conditions: HeLa Gal4-ERK5 transactivation, 18 h, at 5 µM, stronger effect = higher value
# Sequence of Mitogen-activated protein kinase 7 (Homo sapiens) (Q13164 whole entry, looked up, the tested form may be a part): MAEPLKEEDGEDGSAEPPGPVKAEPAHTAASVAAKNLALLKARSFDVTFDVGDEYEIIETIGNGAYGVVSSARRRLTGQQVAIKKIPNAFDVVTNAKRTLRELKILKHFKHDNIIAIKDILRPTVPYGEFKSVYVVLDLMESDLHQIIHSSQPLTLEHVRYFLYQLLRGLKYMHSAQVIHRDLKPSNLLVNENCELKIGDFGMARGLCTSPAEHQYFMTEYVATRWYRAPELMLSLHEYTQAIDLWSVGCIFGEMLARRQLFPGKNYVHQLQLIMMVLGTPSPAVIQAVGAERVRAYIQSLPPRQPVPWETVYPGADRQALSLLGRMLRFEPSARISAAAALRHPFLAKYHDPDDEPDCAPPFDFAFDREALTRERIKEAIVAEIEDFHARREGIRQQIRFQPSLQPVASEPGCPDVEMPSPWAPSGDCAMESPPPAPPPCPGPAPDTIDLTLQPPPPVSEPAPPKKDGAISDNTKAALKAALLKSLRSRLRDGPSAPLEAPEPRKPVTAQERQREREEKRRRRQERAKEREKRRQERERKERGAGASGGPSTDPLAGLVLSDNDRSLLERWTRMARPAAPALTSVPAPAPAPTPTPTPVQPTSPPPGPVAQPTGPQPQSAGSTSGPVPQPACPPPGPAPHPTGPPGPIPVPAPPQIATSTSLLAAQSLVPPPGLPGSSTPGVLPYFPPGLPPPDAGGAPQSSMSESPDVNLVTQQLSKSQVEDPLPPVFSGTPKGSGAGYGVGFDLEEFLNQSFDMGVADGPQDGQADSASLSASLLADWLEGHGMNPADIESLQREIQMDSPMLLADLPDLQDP
# [17] = galactose survival enhancers in mitochondrial complex I cybrids – cell-based, galactose medium, ATP luminescence, primary screen (AID 1645843;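 active means z-score of at least 1.8 in each of two replicates, scored against plate mean and spread of sample wells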;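 further: positive z means more ATP and so rescue of galactose-driven cybrid death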); conditions: complex I mutant cybrid cells, 72 h, stronger effect = higher value
# [18] = yeast 75Q aggregation reduction – 75Q-TubU reporter (AID 1593); conditions: Yeast 75Q polyglutamine aggregation reporter
# [19] = blockers of cytochrome c efflux from mitochondria – biochemical, purified mitochondria (AID 1603); conditions: stronger effect = lower value;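 further: mouse liver mitochondria challenged with calcium chloride; signal normalized to the plate average as 100%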
# [20] = polyglutamine aggregate formation blockers (AID 1604); conditions: polyglutamine-induced protein aggregation inhibition assay; stronger effect = higher value; tested at 2.5 µM
# [21] = measured here: epithelial PC-3E GFP cell survival
# [22] = measured here: mesenchymal TEM4-18 mCherry cell survival
# [23] = measured here: relative caspase fold change +Dox/-Dox
# [24] = measured here: total cells with miR-34 induction, stronger effect = lower value
# [25] = measured here: total cells without miR-34 induction
# [26] = MELAS cybrid survival, CellTiter-Glo 48 h, stronger effect = higher value
# [27] = Rieske KO mouse fibroblast survival, CellTiter-Glo 72 h
smiles,measurement,setting,value
CCC1(C2=NCCN2)Cc2ccccc2O1 (configuration not stated),parasite load remaining,[1],40% (inactive)
same,viability,[1],95.5%
same,nuclear beta-catenin stimulation,[2]; at 10 µM,1.3% (inactive)
same,nuclear beta-catenin stimulation,"[2]; stimulation, at 2 µM",-0.1%
same,insulin secretion stimulation,[3],3% (inactive)
same,viability decrease,[4],-18.3% (inactive)
same,tube area decrease,[5],6.6% (inactive)
same,GLP1 secretion stimulation,[6],2.2% (inactive)
same,inhibition of viability,[7],3.97% (inactive)
same,viability decrease (inhibition),[8],3% (inactive)
same,viability decrease (inhibition),[9],0.7% (inactive)
same,inhibition,[10],2.64% (inactive)
same,red/green cell ratio (normalised),"[11]; counts scaled to control wells, 1 = unselective",0.88 (inactive)
same,normalised cell number,[11]; [21],1.21
same,normalised cell number,[11]; [22],1.07
same,activity remaining,[12],92.2% (inactive)
same,fold change,[13]; stronger effect = lower value,0.923 (inactive) and 0.953 (inactive) and 0.905 (inactive)
same,fold change,[13]; [23],1.9 and 0.731 and 1.02
same,cell count,[13]; [24],9860 and 8980 and 10100
same,cell count,[13]; [25],10700 and 9420 and 11200
same,z-score,[14]; [26],-0.478 (inactive)
same,z-score,[14]; [27],-0.349
same,remaining NAD,[15],10 nM (inactive)
same,luciferase signal,[16],140 AU (inactive)
same,z-score,[17],0.21 (inactive) and 0.18 (inactive) and 0.695 (inactive)
COP(=S)(OC)Oc1ccc(S(N)(=O)=O)cc1,nuclear beta-catenin stimulation,[2]; at 10 µM,0.4% (inactive)
same,nuclear beta-catenin stimulation,"[2]; stimulation, at 2 µM",1.1%
same,insulin secretion stimulation,[3],-1.7% (inactive)
same,viability decrease,[4],-4.35% (inactive)
same,tube area decrease,[5],-30.3% (inactive)
same,GLP1 secretion stimulation,[6],1.6% (inactive)
same,inhibition of viability,[7],-18.1% (inactive)
same,viability decrease (inhibition),[8],4.3% (inactive)
same,viability decrease (inhibition),[9],-0.7% (inactive)
CCN(Cc1ccc(Cl)nc1)/C(=C/[N+](=O)[O-])NC,nuclear beta-catenin stimulation,[2]; at 10 µM,-0.1% (inactive)
same,nuclear beta-catenin stimulation,"[2]; stimulation, at 2 µM",1.1%
same,insulin secretion stimulation,[3],3.5% (inactive)
same,viability decrease,[4],3.9% (inactive)
same,tube area decrease,[5],-21.3% (inactive)
same,GLP1 secretion stimulation,[6],-4.7% (inactive)
same,inhibition of viability,[7],-3.27% (inactive)
same,viability decrease (inhibition),[8],13.3% (inactive)
same,viability decrease (inhibition),[9],4.5% (inactive)
NCCc1ccc(O)cc1,score,[18],1.21
same,cytochrome c release ratio,[19],0.71
same,inhibition of aggregation,[20],39.2%
same,nuclear beta-catenin stimulation,[2]; at 10 µM,-0.5% (inactive)
same,nuclear beta-catenin stimulation,"[2]; stimulation, at 2 µM",1.3%
same,insulin secretion stimulation,[3],1.8% (inactive)
same,viability decrease,[4],4.6% (inactive)
same,tube area decrease,[5],-10% (inactive)
same,GLP1 secretion stimulation,[6],-1.8% (inactive)
same,inhibition of viability,[7],9.07% (inactive)
same,viability decrease (inhibition),[8],5.3% (inactive)
same,viability decrease (inhibition),[9],-2.9% (inactive)
same,inhibition,[10],-11.3% (inactive)
same,red/green cell ratio (normalised),[11],0.8 (inactive)
same,normalised cell number,[11]; [21],1.04
same,normalised cell number,[11]; [22],0.83
same,activity remaining,[12],108% (inactive)
same,fold change,"[13]; stronger effect = lower value, cell number ratio, induced over uninduced",0.965 (inactive)
same,fold change,[13]; [23],1.32
same,cell count,[13]; [24],10000
same,cell count,[13]; [25],10400
same,luciferase signal,[16],52 AU (inactive)
same,z-score,[17],0.68 (inactive)
CCCC(C)(COC(N)=O)COC(=O)NC(C)C (configuration not stated),score,[18],1.44
same,cytochrome c release ratio,[19],0.68
same,inhibition of aggregation,[20],85.8%
same,nuclear beta-catenin stimulation,[2]; at 10 µM,0.1% (inactive)
same,nuclear beta-catenin stimulation,"[2]; stimulation, at 2 µM",-0.6%
same,insulin secretion stimulation,[3],3.4% (inactive)
same,viability decrease,[4],-38.7% (inactive)
same,tube area decrease,[5],14.3% (inactive)
same,GLP1 secretion stimulation,[6],-1.3% (inactive)
same,inhibition of viability,[7],-14.1% (inactive)
same,viability decrease (inhibition),[8],-5.3% (inactive)
same,viability decrease (inhibition),[9],-12.4% (inactive)
same,inhibition,[10],-0.85% (inactive)
same,red/green cell ratio (normalised),[11],1.05 (inactive)
same,normalised cell number,[11]; [21],1.17
same,normalised cell number,[11]; [22],1.23
same,activity remaining,[12],115% (inactive)
same,fold change,[13]; stronger effect = lower value,0.952 (inactive) and 0.896 (inactive) and 0.902 (inactive)
same,fold change,[13]; [23],1.07 and 1.02 and 3.4
same,cell count,[13]; [24],10700 and 9140 and 11300
same,cell count,[13]; [25],11200 and 10200 and 12600
same,z-score,[14]; [26],0.305 (inactive)
same,z-score,[14]; [27],0.223
same,remaining NAD,[15],10 nM (inactive)
same,luciferase signal,[16],40 AU (inactive)
same,z-score,[17],1.27 (inactive)
